# Experimental data published in PubChem BioAssay (NCI).
# About 79,000 compounds went through this panel and 15% of them were active in at least one assay; those are over-represented in the sample as a whole. Unmarked numbers belong to inactive results. Active and inactive are the calls of the source. Rule as the data show it: active = growth inhibition above about 70%; inactive = the rest.
# Legend:
# [1] = NCI Yeast Anticancer Drug Screen. Data for the wt1 strain (AID 149);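 also: 0% = growth of vehicle-treated wt1 cultures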; conditions: S. cerevisiae wt1 strain (SPY 50644) growth inhibition, active compounds read high
# How it was run: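 wt1 yeast, compound-treated; % growth inhibition vs vehicle control.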
# [2] = NCI Yeast Anticancer Drug Screen. Data for the rad50EPP+ strain (AID 151);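 also: 0% = growth of vehicle-treated control cultures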; conditions: S. cerevisiae rad50 mutant strain, active compounds read high
# How it was run: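 Measured: growth inhibition of rad50EPP+ yeast. Reference: vehicle-treated controls. Screen uses strains with defined genetic alterations in DNA damage repair or cell cycle control.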
# [3] = NCI Yeast Anticancer Drug Screen. Data for the mgt1 strain (AID 153); conditions: S. cerevisiae mgt1 mutant growth inhibition, active compounds read high
# How it was run: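 Compounds were applied to mgt1 mutant yeast, and growth was then compared against vehicle-treated control cultures to give percent inhibition.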
# [4] = NCI Yeast Anticancer Drug Screen. Data for the rad50 strain (AID 155);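 also: 0% = growth of vehicle-only cultures of the same strain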; conditions: S. cerevisiae rad50 strain growth inhibition, active compounds read high
# How it was run: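 Genetically altered yeast (DNA repair pathway); compound treatment; growth inhibition vs vehicle ctrl.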
# [5] = NCI Yeast Anticancer Drug Screen. Data for the mec2-1 strain (AID 157); conditions: S. cerevisiae mec2-1 strain, active compounds read high
# How it was run: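 Compounds were applied to mec2-1 yeast cells. Their growth was then compared with that of vehicle-treated cultures to give growth inhibition.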
# [6] = NCI Yeast Anticancer Drug Screen. Data for the rad14 strain (AID 159);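 also: 0% = growth of vehicle-treated control cultures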; conditions: S. cerevisiae rad14 strain growth inhibition, active compounds read high
# How it was run: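 Test compounds were applied to a repair-deficient yeast strain. Its growth was then compared with that of cultures given vehicle alone, and inhibition was expressed relative to those controls.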
# [7] = NCI Yeast Anticancer Drug Screen. Data for the sgs1 mgt1 strain (AID 161);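 also: 0% = growth of cultures given vehicle only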; conditions: S. cerevisiae sgs1 mgt1 strain, active compounds read high
# How it was run: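 Yeast cells carrying a defined DNA-repair defect were exposed to test compounds. Growth inhibition was measured relative to vehicle-treated controls.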
# [8] = NCI Yeast Anticancer Drug Screen. Data for the CLN2oe strain (AID 163);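 also: 0% = growth of vehicle-only control cultures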; conditions: S. cerevisiae CLN2oe strain, active compounds read high
# How it was run: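 Cells of an engineered yeast line with disturbed cell-cycle regulation are treated with compound. Inhibition of growth is then calculated relative to the vehicle-treated reference.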
# [9] = NCI Yeast Anticancer Drug Screen. Data for the cln2 rad14 strain (AID 165);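 also: 0% = growth equal to vehicle treated cultures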; conditions: S. cerevisiae cln2 rad14 strain, active compounds read high
# How it was run: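 Strain: cln2 rad14 yeast, altered in cell cycle control and DNA damage repair. Read-out: growth inhibition vs vehicle.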
# [10] = NCI Yeast Anticancer Drug Screen. Data for the bub3 strain (AID 167); conditions: S. cerevisiae bub3 mutant strain, active compounds read high
# How it was run: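 Yeast carrying a defined mutation is treated with each compound, and growth is compared with that of vehicle-exposed cells to give inhibition.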
# [11] = NCI Yeast Anticancer Drug Screen. Data for the wt2 strain (AID 169);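 also: 0% = growth of vehicle-treated yeast cultures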; conditions: S. cerevisiae wt2 strain growth inhibition, active compounds read high
# How it was run: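 Growth of compound-treated yeast is measured and expressed as inhibition relative to vehicle-only controls.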
# [12] = NCI Yeast Anticancer Drug Screen. Data for the mlh1 strain (AID 171);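 also: 0% = growth of vehicle-treated control cultures of the same strain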; conditions: S. cerevisiae mlh1 strain growth inhibition, active compounds read high
# How it was run: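 Test agents were incubated with yeast bearing a defined DNA damage repair or cell cycle control alteration; values are growth inhibition normalised to vehicle-treated cultures.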
# [13] = NCI Yeast Anticancer Drug Screen. Data for the sgs1 strain (AID 173);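 also: 0% = growth of vehicle-only control cultures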; conditions: S. cerevisiae sgs1 mutant, active compounds read high
# How it was run: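 Strain with an altered DNA repair or cell cycle pathway exposed to compound. Growth then measured. Value = inhibition versus vehicle control.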
# [14] = NCI Yeast Anticancer Drug Screen. Data for the mlh1 rad18 strain (AID 175); conditions: S. cerevisiae mlh1 rad18 strain growth inhibition, active compounds read high
# How it was run: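 A repair-deficient yeast strain is exposed to test compound, and growth is scored relative to vehicle-treated controls.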
# [15] = NCI Yeast Anticancer Drug Screen. Data for the rad18 strain (AID 177); conditions: S. cerevisiae rad18 mutant growth inhibition, active compounds read high
# How it was run: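 DNA-repair-defective yeast; compound treatment; growth inhibition scored against vehicle.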
# [16] = at 5.0 µM (retest, dose inferred, filed as 0.5)
# [17] = at 50.0 µM (retest, dose inferred, filed as 5.0)
structure (smiles),measurement,setting,value
CCN(CCCl)c1cc(CN(C)C)cc(NC(=O)c2ccc(C(=O)Nc3cc(CN(C)C)cc(N(CC)CCCl)c3)cc2)c1,growth inhibition,[1]; at 1.2 µM,9%
same,growth inhibition,[1]; at 3.7 µM,20%
same,growth inhibition,[1]; at 11.0 µM,9%
same,growth inhibition,[1]; at 33.0 µM,8%
same,growth inhibition,[1]; at 100.0 µM,40%
same,growth inhibition,[2]; at 1.2 µM,17%
same,growth inhibition,[2]; at 3.7 µM,32%
same,growth inhibition,[2]; at 11.0 µM,9%
same,growth inhibition,[2]; at 33.0 µM,19%
same,growth inhibition,[2]; at 100.0 µM,35%
same,growth inhibition,[3]; at 1.2 µM,5%
same,growth inhibition,[3]; at 3.7 µM,3%
same,growth inhibition,[3]; at 11.0 µM,-6%
same,growth inhibition,[3]; at 33.0 µM,10%
same,growth inhibition,[3]; at 100.0 µM,89% (active)
same,growth inhibition,[4]; at 1.2 µM,3%
same,growth inhibition,[4]; at 3.7 µM,11%
same,growth inhibition,[4]; [16],36%
same,growth inhibition,[4]; at 11.0 µM,4%
same,growth inhibition,[4]; at 33.0 µM,58%
same,growth inhibition,[4]; [17],93% (active)
same,growth inhibition,[4]; at 50.0 µM,73.5% (active)
same,growth inhibition,[4]; at 100.0 µM,96% (active)
same,growth inhibition,[5]; at 1.2 µM,-8%
same,growth inhibition,[5]; at 3.7 µM,1%
same,growth inhibition,[5]; [16],26%
same,growth inhibition,[5]; at 11.0 µM,-9%
same,growth inhibition,[5]; at 33.0 µM,8%
same,growth inhibition,[5]; [17],95% (active)
same,growth inhibition,[5]; at 50.0 µM,37.5%
same,growth inhibition,[5]; at 100.0 µM,90% (active)
same,growth inhibition,[6]; at 1.2 µM,-11%
same,growth inhibition,[6]; at 3.7 µM,-13%
same,growth inhibition,[6]; at 11.0 µM,-6%
same,growth inhibition,[6]; at 33.0 µM,56%
same,growth inhibition,[6]; at 100.0 µM,96% (active)
same,growth inhibition,[7]; [16],39%
same,growth inhibition,[7]; [17],97% (active)
same,growth inhibition,[7]; at 50.0 µM,65.2%
same,growth inhibition,[8]; at 1.2 µM,15%
same,growth inhibition,[8]; at 3.7 µM,14%
same,growth inhibition,[8]; at 11.0 µM,17%
same,growth inhibition,[8]; at 33.0 µM,27%
same,growth inhibition,[8]; at 100.0 µM,47%
same,growth inhibition,[9]; [16],6%
same,growth inhibition,[9]; [17],58%
same,growth inhibition,[9]; at 50.0 µM,35%
same,growth inhibition,[10]; at 1.2 µM,-30%
same,growth inhibition,[10]; at 3.7 µM,-28%
same,growth inhibition,[10]; [16],32%
same,growth inhibition,[10]; at 11.0 µM,-14%
same,growth inhibition,[10]; at 33.0 µM,-22%
same,growth inhibition,[10]; [17],97% (active)
same,growth inhibition,[10]; at 50.0 µM,-8.9%
same,growth inhibition,[10]; at 100.0 µM,75% (active)
same,growth inhibition,[11]; at 1.2 µM,-12%
same,growth inhibition,[11]; at 3.7 µM,-19%
same,growth inhibition,[11]; at 11.0 µM,-16%
same,growth inhibition,[11]; at 33.0 µM,3%
same,growth inhibition,[11]; at 100.0 µM,89% (active)
same,growth inhibition,[12]; at 1.2 µM,-6%
same,growth inhibition,[12]; at 3.7 µM,-6%
same,growth inhibition,[12]; at 11.0 µM,-9%
same,growth inhibition,[12]; at 33.0 µM,28%
same,growth inhibition,[12]; at 100.0 µM,90% (active)
same,growth inhibition,[13]; at 1.2 µM,5%
same,growth inhibition,[13]; at 3.7 µM,3%
same,growth inhibition,[13]; at 11.0 µM,7%
same,growth inhibition,[13]; at 33.0 µM,65%
same,growth inhibition,[13]; at 100.0 µM,94% (active)
same,growth inhibition,[14]; [16],71% (active)
same,growth inhibition,[14]; [17],98% (active)
same,growth inhibition,[14]; at 50.0 µM,91.7% (active)
same,growth inhibition,[15]; at 1.2 µM,3%
same,growth inhibition,[15]; at 3.7 µM,57%
same,growth inhibition,[15]; at 11.0 µM,85% (active)
same,growth inhibition,[15]; at 33.0 µM,90% (active)
same,growth inhibition,[15]; at 100.0 µM,97% (active)
